In assay [1] the target is ATP-dependent 6-phosphofructokinase (Trypanosoma brucei brucei) (UniProt O15648). Put plainly: qHTS Assay to Find Inhibitors of T. brucei phosphofructokinase: hit validation (AID 492961). Further: on the % scale 0 is the no-effect control and ±100 the full control effect. An outline of the steps: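 Luminescence from ADP-Glo reports ADP generated as T. brucei PFK (1.25 nM) phosphorylates 0.5 mM fructose-6-phosphate using 0.1 mM ATP. Reactions ran 45 min at room temperature, pH 8.0.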
On the technique in general: Quantitative high-throughput screening tests each substance at several concentrations.

The target in assay [2] is Luciferin 4-monooxygenase (Photinus pyralis) (UniProt P08659). Put plainly: Biochemical firefly luciferase enzyme assay for NPC (AID 624030).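 Further: purified P. pyralis luciferase at 10 nM with luciferin and ATP substrate; 0% = DMSO and -100% = full luciferase inhibition by PTC124 control; nearly all actives have a fitted effect of over 70% in size.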 An outline of the steps: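 Purified P. pyralis luciferase at 10 nM in 50 mM Tris Acetate (final), luminescence read within 5 minutes of enzyme addition to compounds. Activity normalised to PTC124 versus DMSO; concentration-response curves classed by r2, magnitude and activity.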

The nature of assay [3]: qHTS profiling for inhibitors of Plasmodium falciparum proliferation (AID 504749). Further: nearly all actives have a fitted effect of over 60% in size. Further: potency means the concentration at half of the fitted maximal effect.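 On activity, negative = inhibition: 0% = DMSO vehicle and full inhibition = artemisinin control.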 Conditions: P. falciparum in erythrocytes, SYBR Green DNA, 72 h, at 28.7 µM (top of the series). An outline of the steps:
(§1)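 P. falciparum-infected erythrocytes (0.3% parasitemia, 2.5% hematocrit) incubated with compound 72 h at 37 C, 5% CO2. Parasite DNA detected by SYBR Green after lysis, overnight at room temperature; normalised to 0.29 uM artemisinin and DMSO.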

The subject of another assay is CP185. Described as above. Particulars: P. falciparum in erythrocytes, SYBR Green DNA, 72 h; series mostly up to 28.7 µM. Put shortly:
as §1

The next assay relates to CP192. The assay is described as above. Conditions: P. falciparum in erythrocytes, SYBR Green DNA, 72 h; series mostly up to 28.7 µM. An outline of the steps: as §1
The next assay concerns CP211. Described as above. Particulars: P. falciparum in erythrocytes, SYBR Green DNA, 72 h; series mostly up to 28.7 µM. An outline of the steps: as §1
Another assay concerns CP238. The description is as above. Conditions: P. falciparum in erythrocytes, SYBR Green DNA, 72 h; series mostly up to 28.7 µM. Put shortly:
as §1

A further assay relates to CP252. Described as above. Particulars: P. falciparum in erythrocytes, SYBR Green DNA, 72 h; series mostly up to 28.7 µM. An outline of the steps:
as §1

A further assay relates to CP262. The assay is described as above. Conditions: P. falciparum in erythrocytes, SYBR Green DNA, 72 h; series mostly up to 28.7 µM. An outline of the steps:
as §1

The test system of another assay is CP265. Described as above. Particulars: P. falciparum in erythrocytes, SYBR Green DNA, 72 h; series mostly up to 28.7 µM. An outline of the steps: as §1
The test system of a further assay is CP269. Described as above. Conditions: P. falciparum in erythrocytes, SYBR Green DNA, 72 h; series mostly up to 28.7 µM. An outline of the steps:
as §1

Another assay deals with CP286. Described as above. Particulars: P. falciparum in erythrocytes, SYBR Green DNA, 72 h; series mostly up to 28.7 µM. An outline of the steps: as §1
Another assay relates to CP315. The assay is described as above. Conditions: P. falciparum in erythrocytes, SYBR Green DNA, 72 h; series mostly up to 28.7 µM. An outline of the steps: as §1
A further assay has as its system CP329. Described as above. Particulars: P. falciparum in erythrocytes, SYBR Green DNA, 72 h; series mostly up to 28.7 µM. An outline of the steps:
as §1

The subject of another assay is DFO2036. Described as above. Particulars: P. falciparum in erythrocytes, SYBR Green DNA, 72 h; series mostly up to 28.7 µM. Put shortly: as §1
The subject of a further assay is Dd2. Described as above. Conditions: P. falciparum in erythrocytes, SYBR Green DNA, 72 h; series mostly up to 28.7 µM. An outline of the steps: as §1
For the next assay, the system named is ECU. Described as above. Particulars: P. falciparum in erythrocytes, SYBR Green DNA, 72 h; series mostly up to 28.7 µM. Put shortly:
as §1

A further assay concerns FAB9. The description is as above. Particulars: P. falciparum in erythrocytes, SYBR Green DNA, 72 h; series mostly up to 28.7 µM. An outline of the steps:
as §1

For a further assay, the system named is JCK. The assay is described as above. Conditions: P. falciparum in erythrocytes, SYBR Green DNA, 72 h; series mostly up to 28.7 µM. An outline of the steps:
as §1

For a further assay, the system named is N140. The description is as above. Particulars: P. falciparum in erythrocytes, SYBR Green DNA, 72 h; series mostly up to 28.7 µM. An outline of the steps: as §1

Results filed as inconclusive are left out. A number with no mark means an inactive call. Calls of active or inactive are those of the source. The call rests on the fitted dose curve; in most records, active means well fitted curve in the direction sought with a large enough effect; inconclusive means small, poorly fitted or top-dose-only effect, or another doubt; inactive means no such curve, though single readings can be large; an effect the other way counts as inactive or inconclusive.

Sequence of ATP-dependent 6-phosphofructokinase (Trypanosoma brucei brucei) (O15648 whole entry, looked up): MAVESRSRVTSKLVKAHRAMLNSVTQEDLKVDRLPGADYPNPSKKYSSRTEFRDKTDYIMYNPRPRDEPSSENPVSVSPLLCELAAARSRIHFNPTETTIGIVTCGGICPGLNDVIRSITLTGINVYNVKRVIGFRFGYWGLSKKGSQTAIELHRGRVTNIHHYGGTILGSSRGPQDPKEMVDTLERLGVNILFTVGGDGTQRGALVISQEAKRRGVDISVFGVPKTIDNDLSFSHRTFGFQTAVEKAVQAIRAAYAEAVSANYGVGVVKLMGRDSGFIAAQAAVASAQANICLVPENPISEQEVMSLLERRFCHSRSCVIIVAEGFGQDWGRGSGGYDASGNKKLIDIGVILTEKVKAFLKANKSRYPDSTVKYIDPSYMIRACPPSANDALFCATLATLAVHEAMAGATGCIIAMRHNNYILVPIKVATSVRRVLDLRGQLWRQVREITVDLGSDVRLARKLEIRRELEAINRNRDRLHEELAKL
Sequence of Luciferin 4-monooxygenase (Photinus pyralis) (P08659 whole entry, looked up): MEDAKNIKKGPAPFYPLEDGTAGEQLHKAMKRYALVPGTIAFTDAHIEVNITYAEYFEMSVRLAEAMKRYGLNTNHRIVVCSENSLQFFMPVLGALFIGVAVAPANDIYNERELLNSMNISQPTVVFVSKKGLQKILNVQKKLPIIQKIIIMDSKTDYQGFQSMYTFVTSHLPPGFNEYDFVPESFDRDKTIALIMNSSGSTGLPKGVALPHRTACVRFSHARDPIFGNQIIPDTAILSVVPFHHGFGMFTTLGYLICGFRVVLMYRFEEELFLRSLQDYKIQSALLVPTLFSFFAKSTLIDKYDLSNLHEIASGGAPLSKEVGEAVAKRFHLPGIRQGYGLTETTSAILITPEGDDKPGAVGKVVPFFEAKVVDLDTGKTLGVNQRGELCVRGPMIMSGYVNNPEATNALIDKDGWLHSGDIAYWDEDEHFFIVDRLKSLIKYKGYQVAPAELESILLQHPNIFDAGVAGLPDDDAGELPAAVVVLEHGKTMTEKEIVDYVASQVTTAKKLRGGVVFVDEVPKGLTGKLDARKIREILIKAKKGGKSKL

As for `Cn1cc(C(=O)[C@@H]2CCc3[nH]cnc3C2)c2ccccc21`, the Potency result (in [1]; in [2]; with CP185; in the assay on CP192; in the assay on CP211; in the assay with CP238) was “inactive” each time. In addition, the Potency entry in the assay with CP252, in the assay with CP262, with CP265, in the assay with CP269, with CP286 and in the assay with CP315 was “inactive” in each case. For the same compound, the Potency result in the assay with CP329, with DFO2036, with Dd2, with ECU, in the assay with FAB9 and in the assay on JCK was “inactive” throughout. For the same compound, in the assay on N140, the Potency entry was “inactive”. The activity, negative = inhibition in [3] (parasite line A) is 5.71%; in [3] (parasite line B), 16.1%.
For the compound `CC1(C)O[C@@H]2C[C@H]3[C@@H]4CCC5=CC(=O)C=C[C@]5(C)[C@H]4C(O)C[C@]3(C)[C@]2(C(=O)CO)O1` (some centres not stated), the Potency result (in [1]; in assay [2]; with CP185; in the assay with CP192; in the assay on CP211; in the assay with CP238) was “inactive” in each case. The Potency result in the assay on CP252, in the assay on CP262, in the assay on CP265, in the assay on CP269, with CP286 and with CP329 was “inactive” throughout. The Potency entry in the assay with DFO2036, with FAB9 and with JCK was “inactive” throughout. The activity, negative = inhibition was -12.4% in assay [3] (parasite line A) and -28% in assay [3] (parasite line B). For the same compound, in the assay on N140, the Potency is 11.2 µM (active).
Regarding `CCC1OC(=O)C[C@@H](O)[C@H](C)[C@@H](OC2OC(C)CC(N(C)C)C2O)[C@@H](CC=O)C[C@@H](C)C(=O)/C=C/[C@]2(C)OC2C1C` (some centres not stated), the Potency entry (in assay [1]; in assay [2]; in the assay on FAB9; in the assay on JCK) was “inactive” in each case. The Potency in the assay with CP185 was 2 µM (active); with CP252 it was 3.55 µM (active); in the assay on CP286, 1.12 µM (active); in the assay with Dd2 it was 1 µM (active).
In the case of `CC[C@H]1OC(=O)[C@H](C)C(=O)[C@H](C)[C@@H](OC2O[C@H](C)C[C@H](N(C)C)[C@@H]2O)[C@@](C)(OC)C[C@@H](C)C(=O)[C@@H](C)C2N(CCCCn3cnc(-c4cccnc4)c3)C(=O)O[C@@]21C` (some centres not stated), the Potency result (in assay [1]; in assay [2]; in the assay with CP185; with CP192; with CP211; in the assay on CP238) was “inactive” each time. For the same compound, the Potency result in the assay on CP252, with CP262, with CP265, with CP269, with CP286 and in the assay with CP315 was “inactive” in each case. Further, the Potency entry in the assay with CP329, in the assay with DFO2036 and with FAB9 was “inactive” each time. Further, in [3] (parasite line A), the activity, negative = inhibition was -28.5%. Also, in the assay on ECU, the Potency is 10 µM (active).
As for `O=C(NC(CO)C(O)c1ccc([N+](=O)[O-])cc1)C(Cl)Cl` (configuration not stated), the Potency entry (in [1]; in assay [2]; with CP315; with ECU; in the assay with FAB9; in the assay on JCK) was “inactive” throughout. Further, the figures for the Potency with CP269 and in the assay with Dd2 were 3.01 µM (active) and 8.91 µM (active), respectively.
As to `Oc1cc2cc(CCN3CCN(c4nsc5ccccc45)CC3)c(Cl)cc2[nH]1`, the Potency entry (in assay [1]; in assay [2]; with CP185; with CP192; in the assay on CP211; with CP238) was “inactive” in each case. Also, the Potency entry with CP252, with CP262, in the assay on CP265, with CP269, with CP315 and with CP329 was “inactive” throughout. For the same compound, the Potency entry in the assay with DFO2036, with Dd2, in the assay on ECU, in the assay with FAB9 and in the assay with JCK was “inactive” throughout. Also, in assay [3] (parasite line B), the activity, negative = inhibition was -29.2%.
For `C=CCN1CC(C(=O)N(CCCN(C)C)C(=O)NCC)CC2c3cccc4[nH]cc(c34)CC21` (configuration not stated), the Potency entry (in assay [1]; in assay [2]; in the assay on CP185; in the assay on CP192; in the assay on CP211; with CP238) was “inactive” each time. In addition, the Potency result with CP262, in the assay with CP265, in the assay with CP269, with CP315, in the assay on CP329 and with DFO2036 was “inactive” each time. The Potency result with FAB9 and in the assay with JCK was “inactive” throughout. Moreover, the activity, negative = inhibition in [3] (parasite line B) is -28.9%. In addition, the values for the Potency in the assay on CP286 and with Dd2 were 12.6 µM (active) and 8.91 µM (active), respectively.

(Values after PubChem BioAssay (NCATS).)
